# Measured values reported in PubChem BioAssay (EPA / NIEHS).
# Results filed as inconclusive are left out. Active and inactive are the calls of the source. How the source made its calls: active means hit-call score of the fitted dose curve at least 0.9, where 1 is the maximum; inconclusive means response in the unintended direction; inactive means score below 0.9.
# Target: Cellular tumor antigen p53 (Homo sapiens) (UniProt P04637)
# Assay: TOX21_p53_BLA_p5_ratio: Tox21 HCT-116 p53 Agonism Beta-lactamase Assay, Ratio, Phase 5 (AID 2283599)
# Procedure, shortened: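 Beta-lactamase reporter ratio (blue 460 nm over green 530 nm, 405 nm excitation) after 2 h CCF4-AM loading, in HCT-116 cells exposed 16 h at 37 C to compounds pinned at 217-fold dilution. Increases relative to DMSO baseline scored.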
# Cellular tumor antigen p53 (Homo sapiens), sequence (P04637 whole entry, looked up): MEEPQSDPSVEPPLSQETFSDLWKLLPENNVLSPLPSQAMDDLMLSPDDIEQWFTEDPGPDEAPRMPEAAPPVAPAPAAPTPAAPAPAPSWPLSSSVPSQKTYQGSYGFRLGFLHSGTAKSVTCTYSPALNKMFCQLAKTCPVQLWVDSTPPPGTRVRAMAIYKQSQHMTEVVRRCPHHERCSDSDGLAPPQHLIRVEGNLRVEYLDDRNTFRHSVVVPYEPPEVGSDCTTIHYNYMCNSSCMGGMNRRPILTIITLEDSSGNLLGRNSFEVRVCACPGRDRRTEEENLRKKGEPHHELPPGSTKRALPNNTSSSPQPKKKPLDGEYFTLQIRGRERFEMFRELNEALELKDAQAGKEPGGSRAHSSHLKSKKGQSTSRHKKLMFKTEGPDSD
SMILES,outcome,AC50
CCCCCCCCCCC(=O)O,inactive,–
O=C(O)Cc1cccc(-c2cc(CCCCCCc3ccc(O[C@H]4O[C@H](CO)[C@@H](O)[C@H](O)[C@@H]4O)c(-c4cccc(CC(=O)O)c4)c3)ccc2O[C@H]2O[C@H](CO)[C@@H](O)[C@H](O)[C@@H]2O)c1,inactive,–
Nc1cccc(S(=O)(=O)O)c1,inactive,–
CCC(CC)(CC(=O)Nc1cccc(/C=C/c2nc(C3CCC3)cs2)c1)C(=O)O,inactive,–
Clc1ccc2c(c1)CCc1cccnc1C2=C1CCNCC1,inactive,–
C=Cc1ccccc1,inactive,–
CCCCC(CC)COC(=O)C(C#N)=C(c1ccccc1)c1ccccc1 (stereo not given),inactive,–
Cc1cc(N)c2cc(NC(=O)Nc3ccc4nc(C)cc(N)c4c3)ccc2n1,inactive,–
CC(C)OC(=O)C(C)N(C(=O)c1ccccc1)c1ccc(F)c(Cl)c1 (stereo not given),inactive,–
NC(N)=NC(=O)Cc1c(Cl)cccc1Cl,inactive,–
CC(C)CN(C[C@@H](O)[C@H](Cc1ccccc1)NC(=O)O[C@H]1CO[C@H]2OCC[C@H]21)S(=O)(=O)c1ccc(N)cc1,inactive,–
O=C1c2ccccc2Cc2ccccc21,inactive,–
Cc1c(O)c(=O)ccn1C,inactive,–
CCCC1([C@H](O)C/C=C/[C@H]2[C@H](O)CC(=O)[C@@H]2CCCCCCC(=O)OC)CCC1,inactive,–
CCCCCCCCCCCCCCCC[N+](C)(C)CCN(Cc1ccc(OC)cc1)c1ncccn1,inactive,–
COc1cc(NC(C)CCCN)c2ncccc2c1 (stereo not given),inactive,–
O=C(O)COc1ccc(C(=O)c2cccs2)c(Cl)c1Cl,inactive,–
CC(C)N1CCN(c2ccc(OC[C@H]3CO[C@](Cn4cncn4)(c4ccc(Cl)cc4Cl)O3)cc2)CC1,inactive,–
COc1cc2c(cc1OC)-c1cc(=Nc3c(C)cc(C)cc3C)n(C)c(=O)n1CC2,–,41.3 µM (active)
Nc1nc(-c2ccccc2)c(Br)c(=O)[nH]1,inactive,–

SMILES,outcome,AC50
Cc1cc(CC(=O)O)c(C)n1-c1ccc(Cl)cc1,inactive,–
c1ccncc1,inactive,–
OCC1O[C@@H](O[C@@H]2C(CO)OC(O)C(O)C2O)C(O)C(O)C1O (stereo not given in full),inactive,–
CCNC(=O)N1CCN(CCCC(c2ccc(F)cc2)c2ccc(F)cc2)CC1,inactive,–
CN1CCN(CCC=C2c3ccccc3Sc3ccc(S(=O)(=O)N(C)C)cc32)CC1,inactive,–
C=CCCC,inactive,–
COC(=O)C1=C(C)NC(C)=C(C(=O)O[C@@H]2CCCN(Cc3ccccc3)C2)[C@@H]1c1cccc([N+](=O)[O-])c1,inactive,–
CCCC[P+](C)(CCCC)CCCC,inactive,–
O=C(O[C@H]1CN2CCC1CC2)N1CCc2ccccc2[C@@H]1c1ccccc1,inactive,–
S=c1nccc[nH]1,inactive,–
CCOc1ccc(NC(C)=O)cc1N,inactive,–
CCOC(=O)NNc1ccc(N(CC)CC(C)O)nn1 (stereo not given),inactive,–
O=C(O)c1ccc(OCCCOc2ccc(C(=O)O)cc2)cc1,inactive,–
CCCCCCCCCCCC(=O)OC[C@@H](O)[C@H]1OC[C@H](OCCO)[C@H]1OCCO,inactive,–
CCCCCC1Nc2cc(C(F)(F)F)c(S(N)(=O)=O)cc2S(=O)(=O)N1 (stereo not given),inactive,–
Cc1c(C(=O)O)cccc1[N+](=O)[O-],inactive,–
CC(C)(C)NC[C@H](O)COc1ccccc1C1CCCC1,inactive,–
O=P(O)(O)C(Sc1ccc(Cl)cc1)P(=O)(O)O,inactive,–
c1ccc(CNCCNCc2ccccc2)cc1,inactive,–
CCOC(=O)c1cnc2c(cnn2CC)c1NN=C(C)C,inactive,–

# Test system: not listed separately
# Assay: TOX21_p53_BLA_p5_viability: Viability Assessment in the Tox21 HCT-116 p53 Agonism Beta-lactamase Assay, Phase 5 (AID 2283600)
# Procedure, shortened: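 Counter-readout for cytotoxicity: ATP-dependent luminescence from CellTiter-Glo, read in the beta-lactamase wells after 30 min at RT, following a 16 h compound exposure at 37C.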
SMILES,outcome,AC50
CCCCCCCCCCC(=O)O,inactive,–
O=C(O)Cc1cccc(-c2cc(CCCCCCc3ccc(O[C@H]4O[C@H](CO)[C@@H](O)[C@H](O)[C@@H]4O)c(-c4cccc(CC(=O)O)c4)c3)ccc2O[C@H]2O[C@H](CO)[C@@H](O)[C@H](O)[C@@H]2O)c1,inactive,–
Nc1cccc(S(=O)(=O)O)c1,inactive,–
CCC(CC)(CC(=O)Nc1cccc(/C=C/c2nc(C3CCC3)cs2)c1)C(=O)O,inactive,–
Clc1ccc2c(c1)CCc1cccnc1C2=C1CCNCC1,inactive,–
C=Cc1ccccc1,inactive,–
CCCCC(CC)COC(=O)C(C#N)=C(c1ccccc1)c1ccccc1 (stereo not given),inactive,–
Cc1cc(N)c2cc(NC(=O)Nc3ccc4nc(C)cc(N)c4c3)ccc2n1,inactive,–
CC(C)OC(=O)C(C)N(C(=O)c1ccccc1)c1ccc(F)c(Cl)c1 (stereo not given),inactive,–
NC(N)=NC(=O)Cc1c(Cl)cccc1Cl,inactive,–
CC(C)CN(C[C@@H](O)[C@H](Cc1ccccc1)NC(=O)O[C@H]1CO[C@H]2OCC[C@H]21)S(=O)(=O)c1ccc(N)cc1,inactive,–
O=C1c2ccccc2Cc2ccccc21,inactive,–
Cc1c(O)c(=O)ccn1C,inactive,–
CCCC1([C@H](O)C/C=C/[C@H]2[C@H](O)CC(=O)[C@@H]2CCCCCCC(=O)OC)CCC1,inactive,–
CCCCCCCCCCCCCCCC[N+](C)(C)CCN(Cc1ccc(OC)cc1)c1ncccn1,inactive,–
COc1cc(NC(C)CCCN)c2ncccc2c1 (stereo not given),inactive,–
O=C(O)COc1ccc(C(=O)c2cccs2)c(Cl)c1Cl,inactive,–
CC(C)N1CCN(c2ccc(OC[C@H]3CO[C@](Cn4cncn4)(c4ccc(Cl)cc4Cl)O3)cc2)CC1,inactive,–
COc1cc2c(cc1OC)-c1cc(=Nc3c(C)cc(C)cc3C)n(C)c(=O)n1CC2,–,32.7 µM (active)
Nc1nc(-c2ccccc2)c(Br)c(=O)[nH]1,inactive,–

SMILES,outcome,AC50
Cc1cc(CC(=O)O)c(C)n1-c1ccc(Cl)cc1,inactive,–
c1ccncc1,inactive,–
OCC1O[C@@H](O[C@@H]2C(CO)OC(O)C(O)C2O)C(O)C(O)C1O (stereo not given in full),inactive,–
CCNC(=O)N1CCN(CCCC(c2ccc(F)cc2)c2ccc(F)cc2)CC1,inactive,–
CN1CCN(CCC=C2c3ccccc3Sc3ccc(S(=O)(=O)N(C)C)cc32)CC1,inactive,–
C=CCCC,inactive,–
COC(=O)C1=C(C)NC(C)=C(C(=O)O[C@@H]2CCCN(Cc3ccccc3)C2)[C@@H]1c1cccc([N+](=O)[O-])c1,inactive,–
CCCC[P+](C)(CCCC)CCCC,inactive,–
O=C(O[C@H]1CN2CCC1CC2)N1CCc2ccccc2[C@@H]1c1ccccc1,inactive,–
S=c1nccc[nH]1,inactive,–
CCOc1ccc(NC(C)=O)cc1N,inactive,–
CCOC(=O)NNc1ccc(N(CC)CC(C)O)nn1 (stereo not given),inactive,–
O=C(O)c1ccc(OCCCOc2ccc(C(=O)O)cc2)cc1,inactive,–
CCCCCCCCCCCC(=O)OC[C@@H](O)[C@H]1OC[C@H](OCCO)[C@H]1OCCO,inactive,–
CCCCCC1Nc2cc(C(F)(F)F)c(S(N)(=O)=O)cc2S(=O)(=O)N1 (stereo not given),inactive,–
Cc1c(C(=O)O)cccc1[N+](=O)[O-],inactive,–
CC(C)(C)NC[C@H](O)COc1ccccc1C1CCCC1,inactive,–
O=P(O)(O)C(Sc1ccc(Cl)cc1)P(=O)(O)O,inactive,–
c1ccc(CNCCNCc2ccccc2)cc1,inactive,–
CCOC(=O)c1cnc2c(cnn2CC)c1NN=C(C)C,inactive,–
